This is a sample that favours compounds with a hit; in the whole collection about 19% have one here.
HT1080NT lethal = kills 2HG-producing HT-1080-NT fibrosarcoma cells; 360,000 tested, 1.6% active; HT-1080-NT fibrosarcoma viability, CellTiter-Glo ATP luminescence, 48 h; Potency, µM (titrated, usually from 46.1 µM), for the others: top-dose activity, negative = less viability, usual class: cytotoxic;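 note: NT is the 2HG producing partner of a matched IDH1 knockdown line; potency is the fitted concentration of half-maximal effect; 0% = DMSO-treated cells and -100% = media-only wells without cells; nearly all actives have a fitted effect of over 55% in size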
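Read-out is CellTiter-Glo luminescence after 10 minutes at room temperature, following 48 hours' compound treatment of HT-1080-NT cells (750 cells/well, RPMI, 5% FBS, 37 degrees C).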
HT1080 IDH1KD tx = kills HT-1080 cells with IDH1 knockdown. AID 686971. Potency, µM (top dose mostly 46.1 µM), for the others: at the highest dose activity, negative = toxicity, hits mostly cytotoxic. HT-1080 IDH1 knockdown viability, ATP luminescence, 48 h. 360,000 tested, 2% active;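 note: potency is the fitted concentration of half-maximal effect; 0% = DMSO wells and -100% = cell-free medium wells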
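In this qHTS, HT-1080 cells depleted of IDH1 are exposed for 48 h at 37 °C to compound titrations. Toxicity is scored from CellTiter-Glo luminescence, with DMSO as full viability and medium alone as none.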
DT40 TDP1 CPT = DT40-hTDP1 cell growth loss with CPT. AID 686979. chicken DT40 Tdp1-/-;hTDP1 cells + 20 nM CPT, ATP luminescence, 48 h. 420,000 tested, 12% active. Potency, µM (top dose mostly 46.2 µM), without a hit: top-dose activity change, negative = growth inhibition, actives largely listed as inhibitors; note: potency is the fitted concentration of half-maximal effect; nearly all actives have a fitted effect of over 55% in size
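Chicken DT40 Tdp1-/- cells stably complemented with human TDP1 were seeded at 400 cells/well in medium containing 20 nM camptothecin, exposed to pin-transferred compounds, and grown at 37 °C for at least 48 hr. Viability was read as ATP luminescence.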
IL-1B inflam inh = blocks inflammasome-driven IL-1 beta release; THP-1 LPS/ATP IL-1B secretion, AlphaLISA, 16 h; stronger effect = lower value; activity change, % at 57.5 µM; 360,000 tested, 4.7% active; in the data active = activity change below about -50%; inconclusive = mostly about -30% to -49%
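THP-1 cells pretreated 1 hr with compounds (up to 57.5 uM final), then stimulated with LPS (250 ng/mL final) plus ATP (1.25 mM final); secreted IL-1B measured by AlphaLISA after 16 hr, decreased signal indicating inhibition.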
TDP1 cell noCPT = qHTS for Inhibitors of human tyrosyl-DNA phosphodiesterase 1 (TDP1): qHTS in cells in absence of CPT; DT40 Tdp1-/- hTDP1 cells, no CPT, ATP luminescence, 48 h; Potency, µM (top dose mostly 46.2 µM), for inactives: top-dose activity change, negative = growth inhibition, actives largely listed as inhibitors; 420,000 tested, 15% active; AID 686978, 2013; note: potency is the fitted concentration of half-maximal effect; nearly all actives have a fitted effect of over 55% in size
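A cellular qHTS used chicken DT40 cells lacking endogenous Tdp1 but carrying stably transfected human TDP1. Compounds were applied without camptothecin, and cell growth kinetics were judged by ATP-dependent luminescence after ≥48 hr.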
Numbers without * were called inactive; i = inactive; ? = inconclusive; . = no result given; [ ] = remark or other dose. Unless noted, calls come from the whole dose curve; as a rule, active = well fitted curve in the direction sought with a large enough effect; inconclusive = small, poorly fitted or top-dose-only effect, or another doubt; inactive = no such curve, though single readings can be large; an effect the other way counts as inactive or inconclusive. Unless noted, % is set by controls: 0 for no effect and ±100 for the full control effect.

SMILES	HT1080NT lethal	HT1080 IDH1KD tx	DT40 TDP1 CPT	IL-1B inflam inh	TDP1 cell noCPT
S=C1NC[C@H](Cc2ccccc2)N1CC1CCN(CCCC2CCCC2)CC1	-11%	0%	?	-67*	?
CCN(CC)CCN(C(=O)c1ccc(C(=O)c2ccccc2)cc1)c1nc2c(OC)cccc2s1	-18%	-13%	?	-66*	-23%
O=C(CN1C(=O)NC2(CCCc3ccccc32)C1=O)c1ccc(Br)cc1 (centres undefined)	0%	2%	?	-8	13µM*
CCOC(=O)/C(=N\O)C1=NC(C)(C)Cc2ccccc21	1%	-1%	6%	-4	15%
COc1ccc(N2C(=O)CSC23CCC(C(C)(C)C)CC3)cc1 (centres undefined)	-2%	4%	?	-2	18µM*
O=C(N/N=C/c1ccc(C(F)(F)F)cc1)c1ccc(O)cc1	0%	?	?	?	?
CC1(C)CC(=O)c2sc(NC(=O)CCS(=O)(=O)c3ccccc3)nc2C1	-21%	-29%	3.3µM*	-82*	5.8µM*
Cc1ccc2c(Cl)cc(Cl)c(OCC(=O)Nc3cccc(S(N)(=O)=O)c3)c2n1	?	?	-11%	?	-18%
Cc1nc2nc(NC(=O)c3ccccc3F)[nH]n2c(=O)c1Cl	.	.	-3%	.	1%
COc1ccc(NC(=O)NNC(=O)c2ccc3ccccc3c2)cc1OC	0%	0%	0%	i	-1%
O=C(CCc1nc(-c2ccccc2)no1)NC1CCCCCC1	7%	0%	-29%	7	-17%
COc1cccc(NC(=O)C(=O)N/N=C(\C)CC(=O)Nc2ccc(NC(C)=O)cc2)c1	6%	2%	11%	-4	5%
CCN(CC)c1ccc(NC(=O)COc2ccccc2C)cc1S(=O)(=O)Nc1ccccc1OC	18%	16%	?	11	15µM*
CC(=O)c1cccc(NC(=O)CSc2ccc(-c3ccccn3)nn2)c1	?	?	?	180	?
CN(CC(=O)Nc1ccccc1C(F)(F)F)C(=O)CSCc1ccccc1	-1%	-1%	?	18	?
Cc1cc(Nc2cccc(Cl)c2)c2ccccc2n1	-11%	-2%	21µM*	?	23µM*
Cc1ccccc1-n1nc(C)c2cc(C(=O)N3CCN(S(=O)(=O)c4ccc(F)cc4)CC3)sc21	-1%	-24%	10µM*	-10	18µM*
CCC(C)[C@H](NC(=O)N1CC(=O)Nc2ccccc21)C(=O)N[C@H](C(=O)O)c1ccccc1 (some centres undefined)	8%	8%	4%	31	2%
COc1ccc2c(-c3cnc(N4CCOCC4)nc3)c(-c3ccc(S(C)(=O)=O)cc3)sc2c1	3%	11%	15µM*	-29	15µM*
CCOC(=O)[C@H]1[C@H]2COc3ccc(Cl)cc3[C@@H]2N2C(=O)CN(Cc3ccc(Cl)cc3)C(=O)[C@@]12C	1%	-21%	?	-18	16µM*
C=CCn1c(CCC(O)COCCCCC)n[nH]c1=S (centres undefined)	10%	1%	-8%	16	-16%
c1ccc(N2CCN(c3cnc4ccccc4n3)CC2)cc1	-6%	-13%	?	20	?
CC(C)C[C@H]1CNC(=S)N1CC1CCN(CCCC2CCCC2)CC1	0%	3%	?	?	?
Cc1nnc(SCC(=O)NC2CC2)s1	10%	8%	-13%	-9	11%
CCN(CC)S(=O)(=O)c1ccc(N=NC2=C(O)CC(C)(C)CC2=O)cc1	-7%	4%	?	-55*	?
SMILES	HT1080NT lethal	HT1080 IDH1KD tx	DT40 TDP1 CPT	IL-1B inflam inh	TDP1 cell noCPT
COc1cc(NC(=O)c2nnn(Cc3ccc(F)cc3)c2N)cc(OC)c1	.	.	?	.	-25%
C#CCN(C[C@@H]1[C@@H](OC(=O)NCc2ccc(OC)c(OC)c2)[C@@H](OC(=O)NCc2ccc(OC)c(OC)c2)CN(C(=O)OC(C)C)N1C(=O)OC(C)C)S(=O)(=O)c1ccc(C)cc1	1%	-9%	12µM*	?	9.2µM*
CC(=O)Nc1ccc(O)cc1[N+](=O)[O-]	-7%	-6%	6%	26	-18%
CC(=O)c1c(C(C)=O)c(C)n(Cc2ccc(Cl)cc2)c1C	-16%	?	16µM*	-10	18µM*
CCOc1ccccc1C1C(C(=O)Nc2ccccc2)=C(C)Nc2nc(SCC(=O)c3ccc(C)cc3)nn21 (centres undefined)	.	.	7.3µM*	.	9.2µM*
Cc1oc(-c2ccccc2Cl)nc1CS(=O)CC(=O)N1CCN(c2cccc(C(F)(F)F)c2)CC1 (centres undefined)	.	.	9.2µM*	.	13µM*
CCOC(=O)c1ccccc1NC(=O)CCc1c(C)nc2ncnn2c1C	.	.	10%	.	0%
CCCCn1nnnc1C(c1ccccc1)N1CCN(CCN2CCOCC2)CC1 (centres undefined)	-10%	10%	2%	42	-14%
CCC(C)(C)C1CCC2(CC1)NC(=O)N(CC(=O)N1CCN(c3ccccc3OC)CC1)C2=O (centres undefined)	-3%	-1%	21µM*	-13	21µM*
COc1ccc(C(=O)NNC(=O)COc2ccc(Cl)cc2)c(OC)c1	1%	7%	2%	-11	4%
Cn1c(=O)c2c(nc(CN3CCc4ccccc4C3)n2Cc2ccc(Cl)cc2)n(C)c1=O	-1%	5%	-18%	10	-4%
CN(c1ccccc1)S(=O)(=O)c1ccc(NC(=S)NC(=O)C2CC2)cc1	-14%	0%	?	-11	12µM*
O=C(c1ccccc1)c1ccc(OCC(O)CN2CCN(Cc3ccccc3)CC2)cc1 (centres undefined)	-1%	0%	21µM*	?	23µM*
Cc1ccc(OCCCNC2CCCC2)cc1	-13%	-9%	-16%	-11	-21%
CCN1C(=O)CC(c2ccc(OC(C)C)cc2)C1=O (centres undefined)	11%	15%	4%	24	-1%
O=C(Nc1cccc(-n2cccn2)c1)C1CCCN(Cc2cccc(F)c2F)C1 (centres undefined)	-1%	-5%	23µM*	9	21µM*
Cc1ccc(NC(=O)c2ccccc2N2C(=O)C3C4C=CC(C5CC45)C3C2=O)cc1C (centres undefined)	-4%	-9%	21µM*	-13	?
CC(C)c1ccc(Nc2cc(C(=O)NC3CCCCC3)c3ccccc3n2)cc1	.	.	10µM*	.	21µM*
COc1ccccc1CNS(=O)(=O)c1ccc2c(c1)CCCN2C(C)=O	-1%	5%	-2%	43	-25%
Cc1noc(C)c1-c1nccc(N(C)C)n1	.	.	2%	.	-2%
O=C(NC(=S)N(CCCCO)C1CCCCC1)c1sc2ccccc2c1Cl	?	?	16µM*	46	16µM*
CC(C)(C)OC(=O)NCCCC[C@H](NC(=O)c1[nH]cnc1C(=O)Nc1ccccc1)C(=O)OC(C)(C)C	-30%	?	15µM*	?	23µM*
